The list is not random: actives were taken first. Their share in the collection is about 0.56%.
GALK inhibitor: blocks human galactokinase activity | P51570 | Purified GALK, Kinase-Glo residual ATP luminescence | Potency, µM (series often up to 57.5 µM), for inactives: at the highest dose activity change, negative = inhibition, hits mostly inhibitors | 0.007% of 270,000 active | AID 1868; also: potency is read from the fitted curve at half-maximal effect; % is scaled to controls: 0 for no effect and ±100 for the full control effect
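Compounds were pin-transferred into ATP buffer (35 uM final), then GALK plus galactose (5 nM, 100 uM final) was added. After 1 h at room temperature, Kinase-Glo Plus was added and luminescence read after 10 min.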
PKM2 act: increases activity of human pyruvate kinase M2; P14618; purified PKM2, Kinase-Glo ATP luminescence, activation; response scale: 0% is enzyme alone, no compound; Potency, µM (top dose mostly 57.5 µM), for the others: at the highest dose activation, actives largely listed as activators; 0.34% of 260,000 active; also: potency is read from the fitted curve at half-maximal effect; % is scaled to controls: 0 for no effect and ±100 for the full control effect; nearly all actives have a fitted effect of over 55% in size
Target sequence (P14618 whole entry, looked up): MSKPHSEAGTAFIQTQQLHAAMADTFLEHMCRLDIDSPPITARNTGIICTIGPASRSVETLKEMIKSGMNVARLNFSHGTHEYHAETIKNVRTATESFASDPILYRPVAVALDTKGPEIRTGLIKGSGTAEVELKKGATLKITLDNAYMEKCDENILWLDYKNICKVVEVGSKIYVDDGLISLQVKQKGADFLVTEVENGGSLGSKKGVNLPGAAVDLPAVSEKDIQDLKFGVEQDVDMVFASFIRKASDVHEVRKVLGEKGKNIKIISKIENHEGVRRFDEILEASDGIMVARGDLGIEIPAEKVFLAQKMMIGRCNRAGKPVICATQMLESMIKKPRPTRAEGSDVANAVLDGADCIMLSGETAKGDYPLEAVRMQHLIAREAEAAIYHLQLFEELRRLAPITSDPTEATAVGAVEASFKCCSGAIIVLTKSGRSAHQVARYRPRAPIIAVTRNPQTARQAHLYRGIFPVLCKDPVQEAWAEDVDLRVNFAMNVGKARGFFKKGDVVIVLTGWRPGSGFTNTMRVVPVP
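ATP formation by purified human PK-M2, quantified via coupled luciferase luminescence after 1 h at room temperature with 0.1 mM ADP and 0.5 mM PEP final.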
Tb PFK inh-1: inhibitors of T. brucei phosphofructokinase. O15648. T. brucei PFK, ADP-Glo luminescence. Potency, µM (highest dose often 57.5 µM), for inactives: at the highest dose activity, negative = inhibition, actives largely listed as inhibitors. 0.17% of 330,000 active. AID 485367;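 also: potency is read from the fitted curve at half-maximal effect; 0% = uninhibited 1x PFK enzyme wells and -100% = no-enzyme wells; nearly all actives have a fitted effect of over 60% in size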
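1.25 nM PFK with 0.5 mM F6P and 0.1 mM ATP in 0.1 M TEA pH 8.0, 5 mM MgCl2, incubated 45 min at room temperature; ADP measured by ADP-Glo luminescence; compounds titrated up to 57 uM.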
CBFb-RUNX1 inh: CBF-beta/RUNX1 interaction disruption | AlphaScreen CBFb-His/RUNX1-biotin binding, biochemical | Potency, µM (series often up to 59.8 µM), for the others: top-dose activity, negative = inhibition, hits mostly inhibitors | Q01196+Q13951 | 230,000 tested, under 10 active | AID 1477; also: % of control where 0% means no effect
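Inhibition was taken as any reduction in AlphaScreen signal from the CBF-beta–RUNX1 pair (His and biotin tags, 30 nM each), measured after compound (15 min) and bead (90 min) incubations at room temperature.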
Luc counter: blocks Kinase-Glo luciferase, a counter-screen artifact. Kinase-Glo luciferase, ATP luminescence, 8 min. Potency, µM (series often up to 38.3 µM), inactives show top-dose activity change, negative = inhibition, most hits filed as inhibitors. 0.28% of 200,000 active. AID 1379; also: potency is read from the fitted curve at half-maximal effect; % is scaled to controls: 0 for no effect and ±100 for the full control effect; nearly all actives have a fitted effect of over 60% in size
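Inhibition of Kinase-Glo luciferase light generation was assessed at 10 uM ATP in pH 7.2 imidazole buffer, with luminescence measured after eight minutes at ambient temperature.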
Tb PFK KinaseGlo: inhibits T. brucei PFK measured by ATP depletion. shares compounds with Tb PFK inh-1. Tb PFK enzyme, ATP depletion, Kinase-Glo Plus luminescence. Potency, µM (titrated, usually from 57.5 µM), without a hit: at the highest dose inhibition. 47% of 1,100 active. AID 504636; calls by dose curve; also: potency is read from the fitted curve at half-maximal effect; nearly all actives have a fitted effect of over 60% in size
Tb PFK inh-2: T. brucei PFK enzyme inhibition, hit validation; shares compounds with Tb PFK inh-1; purified T. brucei PFK, ADP-Glo luminescence, 45 min; Potency, µM (highest dose often 57.5 µM), for the others: at the top dose activity change, negative = inhibition, actives largely listed as inhibitors; 41% of 1,100 active; AID 504637;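 also: potency is read from the fitted curve at half-maximal effect; plate controls were full PFK enzyme control for no effect and no enzyme control for full effect; nearly all actives have a fitted effect of over 60% in size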
Numbers without * were called inactive; ? = inconclusive; . = no result shown; [ ] = dose if it differs, or a comment. Unless noted, calls follow the shape of the dose curve; as a rule, active = well fitted curve in the direction sought with a large enough effect; inconclusive = small, poorly fitted or top-dose-only effect, or another doubt; inactive = no such curve, though single readings can be large; an effect the other way counts as inactive or inconclusive.

SMILES	GALK inhibitor	PKM2 act	Tb PFK inh-1	CBFb-RUNX1 inh	Luc counter	Tb PFK KinaseGlo	Tb PFK inh-2
Cc1ccc(-n2c(N)c(C(=O)N3CCN(C)CC3)sc2=S)cc1	1.5%	-12.9%	13.5µM*	-3.2%	1.3%	3.79µM*	9.53µM*
C=CC1CC=CCC1 (stereo unspecified)	.	.	.	19.2%[21.7 µM]	.	.	.
Cc1cccc(NC(=O)COc2ccc(/C=N\n3cnnc3)cc2)c1	.	0.7%	?	4.7%	-6.8%	?	-18.4%
Clc1ccc(CNCCCSc2ncccn2)cc1Cl	.	-1.9%	15.1µM*	.	.	19µM*	19µM*
C[n+]1c(/C=C\c2ccc(O)c3ncccc23)[se]c2ccccc21	.	.	.	.	-3.5%[7.66 µM]	.	.
Cc1ccc(NS(=O)(=O)c2cc(NC(=O)c3ccc4c(c3)NC(=O)CS4)ccc2C)c(C)c1	9.5%	0.9%	21.3µM*	-11.3%	6.4%	15.1µM*	23.9µM*
CN1OC[C@@H]2COc3ccc4ccccc4c3[C@@H]21	5.3%	3.0%	-1.9%	?	0.2%	.	.
CN1C(=O)C(=Cc2coc3ccccc3c2=O)C(=O)N(C)C1=O	-0.1%	-2.1%	0.5%	?	.	.	.
CC(=O)OCC(N)C(=O)c1ccccc1 (stereo unspecified)	.	.	.	-0.4%	0.7%[39.9 µM]	.	.
CN1CCc2cccc3c2[C@H]1Cc1ccc(O)c(O)c1-3	0.1%	?	1.9µM*	?	-0.8%	2.69µM*	6.75µM*
Nn1cnnc1	.	.	.	6.2%[21.7 µM]	.	.	.
CCOC(=O)c1c(NC(=O)C2C3C=CC(C3)C2(C)C(=O)O)sc2c1CCCC2 (stereo unspecified)	-3.2%	0.2%	?	-27.6%	-0.5%	?	26.9µM*
O=C(Nc1ccc(Cl)c(Cl)c1)c1ccco1	4.2%	6.0%[11.5 µM]	-3.8%	.	.	.	.
O=C(Cc1ccc(Br)cc1)Nc1cccc(S(=O)(=O)N2CCOCC2)c1	.	.	?	.	.	?	?
COC(=O)COc1ccc(C[C@@H](C)NC[C@H](O)c2cccc(Cl)c2)cc1	.	.	.	28.4%	.	.	.
CC(C)C(=O)CP(=O)(O)O	.	.	.	.	-2.1%[7.66 µM]	.	.
Cc1cc(C)cc(C(=O)OC2C[C@H]3CC[C@@H](C2)N3C)c1 (stereo partly specified)	.	.	.	6.7%[21.7 µM]	0.4%	.	.
Cc1ncc2n1-c1ccc(Cl)cc1C(c1ccccc1F)=NC2O (stereo unspecified)	.	.	.	18.4%	.	.	.
Fc1ccc(NC(=S)Nc2ccccc2OC(F)F)cc1Cl	0.7%	-5.1%	?	5.5%	0.4%	17.6%	-27.0%
COc1cc(/C=N/n2cnnc2)ccc1OC(=O)N(C)C	0.1%	9.7%	-1.1%	6.6%	-1.5%	.	.
CCOC(=O)C(O)(c1ccc(NC(=O)c2ccc(Cl)c(Cl)c2)cc1)C(F)(F)F (stereo unspecified)	-5.3%	5.1%	-7.2%	7.5%	.	.	.
CC(C)Br	.	.	.	2.7%[21.7 µM]	.	.	.
O=C(COc1ccc(F)c(Cl)c1)c1ccc[nH]1	4.1%	-1.1%	?	-2.7%	-8.9%	?	?
CCN1CCN(Cc2cc(Br)ccc2O)CC1	-3.7%	-8.4%	-5.4%	8.3%	-3.1%	.	.
[CH3][Hg][Cl]	.	.	.	23.5%[21.7 µM]	.	.	.
SMILES	GALK inhibitor	PKM2 act	Tb PFK inh-1	CBFb-RUNX1 inh	Luc counter	Tb PFK KinaseGlo	Tb PFK inh-2
O=C(O)CC1OCC=C2CN3CCC45c6ccccc6NC4C1C2CC35 (stereo unspecified)	5.4%	-4.0%	2.0%	10.1%	.	.	.
O=C(COc1ccc([N+](=O)[O-])cc1)Nc1cc(C(=O)O)cc(C(=O)O)c1	-0.5%	0.4%	?	-3.8%	-1.6%	13.5µM*	26.9µM*
Cn1cccc1/C=C1/SC(=S)N(CC(=O)O)C1=O	-3.1%	1.7%	?	-8.5%	0.8%	-27.7%	?
Oc1ccc(C2=Nn3c(nnc3-c3ccco3)SC2)cc1O	-11.0%	2.7%	7.57µM*	-0.9%	7.6%	?	?
Cc1ccc([N+](=O)[O-])cc1	.	.	-3.4%	9.0%[21.7 µM]	.	.	.
NCC1OC(O[C@@H]2[C@H](O)[C@@H](OC3C(O)C(N)CC(N)C3OC3OC(CO)C(O)C(O)C3N)O[C@@H]2CO)C(N)C(O)C1O (stereo partly specified)	.	.	.	-19.5%	-1.3%	.	.
O=[N+]([O-])c1ccc(Cc2ccccn2)cc1	.	.	?	.	.	?	?
Cc1ccc(NNC(=O)Nc2ccc(Cl)cc2)nn1	6.4%	-0.4%	23.9µM*	3.3%	.	23.9µM*	?
Cc1cc(CSc2ccccc2)ccc1NC(=O)COc1ccccc1	-2.1%	2.0%	?	8.6%	-2.0%	?	?
NCCNC[C@@H](N)CCCN=C(N)N[N+](=O)[O-]	.	.	.	13.1%	.	.	.
O=C(NCCCN1CCCCCC1)c1ccc(CS(=O)(=O)Cc2ccccc2F)o1	1.8%	2.9%	?	?	-1.3%	-30.8%	?
N/C(Cc1ccc(Cl)c(Cl)c1)=N\OC(=O)c1cccs1	1.1%	-4.9%	?	8.2%	0.2%	10.7µM*	?
CCOC(=O)C1(c2ccccc2)CCN(CC(=O)Nc2ccc(C)cc2)CC1	-1.6%	0.1%	-3.9%	0.7%	-0.3%	.	.
CCCOCCN(C(=O)CCl)c1c(CC)cccc1CC	.	.	.	16.0%	.	.	.
CCC(=O)OCCNc1cc(Sc2nc3ccccc3[nH]2)c2nonc2c1[N+](=O)[O-]	-2.2%	?	?	-2.0%	1.6%	6.01µM*	9.53µM*
Cc1nnc(Sc2cc(NCCO)c([N+](=O)[O-])c3nonc23)s1	-2.1%	20.0%	5.36µM*	5.2%	-2.1%	1.35µM*	1.51µM*
CCN1CCN(C(=S)c2ccc(OC)cc2)CC1	-2.7%	-3.2%	?	5.6%	-0.1%	26.9µM*	33.8µM*
Cc1cc(F)ccc1NCc1ccc([N+](=O)[O-])cc1	-2.2%	5.7%	?	-19.8%	-0.1%	?	?
O=C1C(=O)c2cccc3cccc1c23	.	-3.0%	-3.8%	5.4%	-2.0%	.	.
NS(=O)(=O)c1ccc(CNC(=S)Nc2ccc(Cl)c(Cl)c2)cc1	-1.3%	0.1%	?	-1.2%	.	?	?

Screening data as filed in PubChem.
